Test results from PubChem BioAssay (NCI).
The panel holds about 83,000 compounds, 20% with a hit somewhere; the sample as a whole holds those more often.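 Single-concentration screen, 48 h exposure, 96-well plates. Endpoint: percent growth. Below 10 = active.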 Unmarked numbers belong to inactive results. Calls of active or inactive are those of the source.

Columns and labels:
Assay in all cases: NCI-60 one-dose screen, 48 h (100 = growth as untreated, 0 = no growth, -100 = all killed)
Settings in all cases: 10 µM unless noted
[1] = system: NCI-H23 lung
[2] = system: NCI-H226 lung
[3] = system: NCI-H322M lung
[4] = system: HOP-62 NSCLC
[5] = system: NCI-H460 lung
[6] = system: HOP-92 NSCLC
[7] = system: NCI-H522 lung
[8] = system: A549/ATCC NSCLC
[9] = system: 786-0 renal
[10] = system: COLO 205 colon
[11] = system: DU-145 prostate
[12] = system: K-562 leukemia
[13] = system: MALME-3M melanoma
[14] = system: MDA-MB-231 breast
[15] = system: RXF 393 renal
[16] = system: SF-268 CNS
[17] = system: SF-295 CNS
[18] = system: SF-539 CNS
[19] = system: UACC-257 melanoma
[20] = system: M14 melanoma

Row | Structure (SMILES) | growth [1] | growth [2] | growth [3] | growth [4] | growth [5] | growth [6] | growth [7] | growth [8] | growth [9] | growth [10] | growth [11] | growth [12] | growth [13] | growth [14] | growth [15] | growth [16] | growth [17] | growth [18] | growth [19] | growth [20]
1 | Cc1ccc(/C=C2\Oc3cc(OCC(=O)c4ccc(Cl)cc4)ccc3C2=O)cc1 | 90.1% | 109% | 103% | 104% | 120% | 88.2% | 103% | 90.1% | 107% | 111% | 112% | 95.2% | 90% | 107% | 99.5% | 119% | 114% | 103% | 98.1% | 102%
2 | C(=N\Nc1ccccn1)/c1ccccn1 | 12.1% | 16% | 15.7% | 19.2% | 7.9% (active) | 79.1% | -9.71% (active) | 12.2% | -41.9% (active) | 34.6% | 9.51% (active) | 19.3% | -2.58% (active) | 47.6% | 17% | -0.109% (active) | 21.7% | 7.48% (active) | -18.9% (active) | -35.8% (active)
3 | CC1=C(C)C(=O)OC([C@](C)(O)[C@]2(O)CC[C@@]3(O)[C@@H]4C[C@H]5O[C@]56CC=CC(=O)[C@]6(C)[C@H]4CC[C@]23COC(=O)c2ccc(C)o2)C1 (stereo not given in full) | -45% (active) | -20.9% (active) | -63% (active) | -73.8% (active) | -57.1% (active) | -58.7% (active) | -68.7% (active) | 4.97% (active) | -64.1% (active) | -72.1% (active) | -92.1% (active) | 1.46% (active) | -85% (active) | -54.8% (active) | -88.8% (active) | -55.8% (active) | -24.5% (active) | -91.2% (active) | -58.7% (active) | -0.794% (active)
4 | COc1ccc(/C=N\NC(=O)CN2CCN(c3cc4c(cc3F)c(=O)c(C(=O)N/N=C/c3ccc(OC)cc3)cn4C3CC3)CC2)cc1 | 96.3% | 85.6% | 91.7% | 97.4% | 86.1% | 92.1% | 73.8% | 82.8% | 93.9% | 96.9% | 91.6% | 71.7% | 85.2% | 85.7% | 83.3% | 76.7% | 91.3% | 83% | 91.6% | 92.1%
5 | COc1cc(NCCCCN=C(N)NC(N)=NC(C)C)c2ncccc2c1 | -31.5% (active) | 94.3% | 33.6% | 75.3% | 74.4% | 33.7% | -6.15% (active) | 98.9% | 106% | -18.5% (active) | 127% | 39.1% | -2.65% (active) | 21.3% | 154% | 54.1% | 113% | 78.1% | 25.2% | 92.4%
6 | NS(=O)(=O)c1ccc(-n2ncc3c(=O)[nH]c(CN4CCN(c5cc6c(cc5F)c(=O)c(C(=O)O)cn6C5CC5)CC4)nc32)cc1 | 87.9% | 100% | 102% | 113% | 101% | 88.4% | 91.8% | 104% | 96.1% | 114% | 110% | 95.8% | 105% | 85.8% | 98.2% | 91.6% | 91.8% | 97% | 105% | 92.9%
7 | C=C1C(=O)O[C@H]2[C@H]1CC/C(Cn1cc(Cn3ccc4ccccc43)nn1)=C\CC[C@@]1(C)O[C@@H]21 | 45.6% | 76.8% | 79.7% | 77.5% | 86.5% | -36.3% (active) | -60.6% (active) | 62% | -19.5% (active) | -71.4% (active) | 18.1% | -16.5% (active) | -54.5% (active) | -24.8% (active) | -22.9% (active) | 39.9% | 76.2% | -62.8% (active) | 41.3% | 14.4%
